HSF-1 act – HSF-1 activators, primary screen, NIH3T3-HGL cells, MG132 stress, luminescence, single point; NIH3T3-HGL HSF-1 luciferase reporter, 8 h; 100% = twice DMSO control signal; activation, % at 9 µM; 300,000 compounds, 1.7% hits;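 active means mean replicate activation of at least 50% with a set share of replicates each reaching 50%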;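 further: 0% = median of the neutral control wells and 100% = twice that signal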
AHR act – AHR activators, primary screen, cell-based, luminescence, luciferase reporter, human. AHR-responsive luciferase reporter cells. activation, % at 5 µM. 320,000 compounds, 2.5% hits; in the data active means activation above about 47%;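 further: 0% = vehicle wells and 100% = reference agonist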
Target sequence (P35869 whole entry, looked up): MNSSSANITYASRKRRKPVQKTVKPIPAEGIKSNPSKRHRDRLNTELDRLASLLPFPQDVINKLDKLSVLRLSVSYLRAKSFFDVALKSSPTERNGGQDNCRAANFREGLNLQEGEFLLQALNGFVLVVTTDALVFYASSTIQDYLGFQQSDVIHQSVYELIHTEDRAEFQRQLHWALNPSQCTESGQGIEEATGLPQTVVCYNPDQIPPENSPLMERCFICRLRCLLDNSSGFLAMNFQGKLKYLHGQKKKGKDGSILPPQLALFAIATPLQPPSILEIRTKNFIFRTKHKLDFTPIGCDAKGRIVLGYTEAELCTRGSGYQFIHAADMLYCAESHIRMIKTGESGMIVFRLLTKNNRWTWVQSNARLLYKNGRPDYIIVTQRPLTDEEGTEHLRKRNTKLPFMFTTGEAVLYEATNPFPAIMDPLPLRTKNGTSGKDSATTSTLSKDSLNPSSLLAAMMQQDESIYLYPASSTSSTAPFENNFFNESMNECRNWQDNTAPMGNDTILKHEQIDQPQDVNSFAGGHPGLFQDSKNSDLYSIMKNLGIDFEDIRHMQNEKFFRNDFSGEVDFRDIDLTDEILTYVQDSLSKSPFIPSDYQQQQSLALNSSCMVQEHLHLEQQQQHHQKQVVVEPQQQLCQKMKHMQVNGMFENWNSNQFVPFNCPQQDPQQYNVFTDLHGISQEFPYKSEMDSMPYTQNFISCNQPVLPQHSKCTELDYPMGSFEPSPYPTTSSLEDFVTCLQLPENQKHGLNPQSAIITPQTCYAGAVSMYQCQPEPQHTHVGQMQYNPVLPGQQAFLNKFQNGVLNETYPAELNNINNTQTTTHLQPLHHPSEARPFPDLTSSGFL
HSF1 inhib – HSF1 inhibitors in luciferase reporter cells, primary screen, cell-based, NIH3T3, luminescence; NIH3T3-HGL HSE-luciferase, MG132-induced, luminescence 8 h; stronger effect = lower value; activity change, negative = inhibition, % at 7.5 µM (by protocol); 300,000 compounds, 0.77% hits; AID 2098, 2009;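 active means more than half of replicate wells show activity change below -50%, luminescence cut by over half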;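 further: luciferase reports HSF-1 transcriptional activity via heat shock element; 0% = median of DMSO wells and -100% = zero luminescence signal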
GAA850 FXN act – FXN promoter activators, primary screen, cell-based, luciferase luminescence, HEK293 lucGAA850; HEK293 lucGAA850 FXN promoter luciferase reporter, 24 h; percent of 10 µM SAHA response; AID 540364, 2011; 360,000 compounds, 0.56% hits; activation, % at 6 µM;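 active means activation above the average of all compounds screened plus 3 SD, cutoff fixed separately per campaign, cut at about 7.5% in these data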;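 further: 0% = DMSO wells and 100% = 10 µM SAHA wells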
* = called active by the depositor; x = no result given. Only some compounds are listed: those with a hit (about 4.6% of all), similar ones and a draw of the others.

SMILES	HSF-1 act	AHR act	HSF1 inhib	GAA850 FXN act
COc1ccccc1C(=O)Nc1ccc2ccccc2c1	66*	56*	40	7
COc1ccccc1N1CCN(C(=O)c2ccc3c(Cl)c4c(nc3c2)CCCC4)CC1	40	4	25	-2
COc1cccc(NC(=S)NC(=O)/C=C/c2ccco2)c1	18	45	10	0
CCOc1ncccc1C(=O)Nc1ccccc1C(=O)NCc1ccc2c(c1)OCO2	0	4	4	0
CC(C)N1CCC2(CC1)N=C(c1ccc3c(c1)OCO3)CC(c1cc(Cl)ccc1O)N2 (stereo unspecified)	31	76*	-2	1
Cc1ccsc1/C=N/NC(=O)c1ccc2ccccc2c1	37	14	9	-1
CCOc1ccccc1OCCOCCOc1c(Cl)cccc1Cl	-65	21	-53*	3
CCc1nnc(NC(=O)c2cc(-c3ccccn3)nc3ccc(Br)cc23)s1	-12	49*	-4	-1
Cc1ccc(O)c(NC(=O)C2=CC(c3cccs3)=NS(=O)(=O)N2C)c1	0	52*	-8	-2
COC(=O)c1c(NC(=O)Cc2ccccc2)sc2c1CCN(C(C)C)C2	-3	0	-3	-2
CCc1nc(N2CCCCC2C)c2oc3ccccc3c2n1 (stereo unspecified)	-1	48*	-3	-2
O=C(O)c1cccc(NC(=O)c2ccccc2NC(=O)c2cccs2)c1	x	x	x	-1
CN1CCN(c2ccccc2NC(=O)c2ccc(N3CCCCC3)c([N+](=O)[O-])c2)CC1	-8	-2	-13	-2
O=C(Nc1cccc(Cl)c1)Nc1sccc1-c1nc2ccccc2s1	-41	49*	-44	1
Cc1ccc(O)c(/C=N/NC(=O)CN2CCCC2)c1	-87	5	-85*	-3
COc1cccc(OC)c1OCCCCc1c(C)n[nH]c1C	x	2	x	1
Cc1occc1C(=O)N/N=C/c1ccc(OCc2ccccc2)cc1	53*	4	26	5
Nc1cccc2c1C(=O)N(C(=O)/C=C/c1cccc(F)c1)C2=O	22	4	21	2
CCCN1CCC(NC(=O)Nc2cccc3ccccc23)CC1	-6	3	-4	-1
COc1cc(/C=N/O)ccc1OCc1ccc(Cl)cc1	108*	5	47	x
CCNc1nc(NCC)nc(N/N=C/c2ccc(N(C)C)cc2)n1	-4	40	-9	-3
Cc1cccc2c(=O)c(C(=O)NCCc3ccccc3)c[nH]c12	-8	20	8	2
Cc1cc(C)c2sc(NC(=O)C3=COCCO3)nc2c1	54*	30	30	5
COc1ncnc(OC)c1S(=O)(=O)NCc1ccccc1	6	-1	3	1
COc1c(OC(C)=O)ccc(/C=C/c2ccc3ccccc3n2)c1[N+](=O)[O-]	65*	-2	33	6
SMILES	HSF-1 act	AHR act	HSF1 inhib	GAA850 FXN act
C/C(N)=C(/C#N)C(=O)CSc1nnc(-c2ccc(OC(F)F)cc2)o1	78*	14	46	7
O=C(Oc1ccccc1N1C(=O)C2CC=CCC2C1=O)c1ccc(Br)cc1 (stereo unspecified)	1	27	0	1
CCCSc1nc2cc(S(=O)(=O)N3CCOCC3)ccc2n1CC	9	8	3	2
CCN(CC)CCNc1cc(C)c(C#N)c2nc3ccccc3n12	3	48*	-5	3
O=C(Nc1ccccc1)c1ccc2ccccc2n1	20	43	18	3
Cc1ccc2nc(-c3ccccc3NC(=O)CCC(=O)O)c(=O)[nH]c2c1	-80	x	-74*	1
CN(C)c1ccc(P(=O)(Nc2cccc(C(F)(F)F)c2)N2CCOCC2)c(NC(=O)c2cccs2)c1 (stereo unspecified)	26	16	7	-2
CC(C)(NC(=O)c1cc(Cl)c2ccccc2c1O)C(=O)O	-87	15	-83*	2
Fc1cccc(/C=N/Nc2ccc3ccccc3n2)c1	-16	16	-25	3
COc1ccccc1-c1sc2cc3c(cc2c1-c1ccc(OCCN2CCOCC2)cc1)OCO3	x	x	x	1
Cc1ccc2[nH]c(-c3ccccc3)c(CN3CCOCC3)c(=O)c2c1	-10	9	-9	2
COCCCN(CC(=O)NCc1ccccc1)S(=O)(=O)c1ccc(C)cc1	18	2	1	1
CN1N=C2c3ccccc3CCC2C1c1ccc(F)cc1 (stereo unspecified)	-21	76*	-8	0
Nc1c(Cl)cc(C2=NCCn3nc4cc(C(F)(F)F)ccc4c32)cc1Cl	-17	54*	2	1
CCCC(=O)Nc1nc2ccc(NC(=O)c3ccc(Br)o3)cc2s1	9	45	5	6
COc1cc(/C=C/c2nc3ccccc3c(=O)[nH]2)cc(Br)c1O	11	7	2	2
Cc1ccc(-c2ccnc(-c3ccc(O)cc3)n2)cc1	65*	0	23	5
Cn1c(NCc2cccs2)nc2ccccc21	20	49*	3	2
CCn1cc(Br)c(C(=O)Nc2sc3c(c2C(N)=O)CCCC3)n1	3	57*	8	-1
Cc1ccccc1NC(=O)c1cc(=O)c2ccccc2o1	22	-4	1	-2
COc1ccc(/C=C/C(=O)NCC(=O)N/N=C/c2cc(Br)ccc2OC)cc1	-4	7	1	-3
CC(C)(C)C(=O)Nc1nc(-c2ccc3c(c2)OCO3)cs1	54*	24	18	4
O=C(COc1ccc2c(c1)OCO2)Nc1nccs1	39	59*	14	2
COC(=O)c1ccc2nc(Nc3nc4ccc(F)cc4s3)sc2c1	-91	-2	-89*	-7
O=C(Nc1ncc(Cc2cc(Cl)ccc2Cl)s1)c1ccc([N+](=O)[O-])cc1	21	2	1	2
SMILES	HSF-1 act	AHR act	HSF1 inhib	GAA850 FXN act
Cc1cc(N)ccc1-n1c(C)ccc1C	-11	110*	-6	3
O=C(Nn1c(-c2ccccc2)nc2ccccc2c1=O)c1cccs1	-2	51*	2	-2
Cc1cccc(N=Nc2c(N)n[nH]c2-c2ccc(Cl)cc2)c1	1	34	-2	2
O=C(CCNS(=O)(=O)c1ccccc1)OCC(=O)c1ccc(Cl)cc1	0	-2	-2	1
Cc1ccccc1C(=O)NC[C@@H]1CCCN2CCCC[C@H]12	-64	2	-56*	3
Cc1ccc(C)c(/C(O)=C2\C(=O)C(=O)N(CCCn3ccnc3)C2c2ccncc2)c1 (stereo unspecified)	0	1	-15	2
O=C(COC(=O)c1n[nH]c2ccccc12)NC(=O)NC1CCCCC1	52*	3	24	0
Cc1ccc(S(=O)(=O)CCC(=O)Nc2ccc(Br)cc2)cc1	-73	4	-67*	1
CCCc1cc(CNC(=O)C2CCC(=O)N(CCc3cccc(F)c3)C2)on1 (stereo unspecified)	-11	1	-1	-1
COc1ccc(CNC2CCCc3ccccc32)cc1OC (stereo unspecified)	-6	1	3	-4
COc1ccc(C(c2c(O)ccc3ccccc23)N2CCOCC2)c(OC)c1 (stereo unspecified)	106*	25	74	2
CC(=O)Nc1ccc(N=Cc2c(O)c3ccccc3oc2=O)cc1	63*	x	26	2
COc1ccc(C(CCN2CCOCC2)c2c(O)cc(OC)cc2OC)cc1 (stereo unspecified)	-10	0	-11	-1
CCCSc1nnc2nc3c(nn12)c1ccccc1n3C	0	50*	1	1
S=C(NCCc1ccc(Cl)cc1)NC1CCCCC1	58*	23	30	5
Cc1cn([C@H]2C[C@H](O)[C@@H](CCC(=O)NCCCn3ccnc3)O2)c(=O)[nH]c1=O	x	x	x	1

Screening results (PubChem BioAssay)
